The structures appear in SMILES notation. Active and inactive are the calls of the source.

The target of one test is Albumin (Bos taurus) (UniProt P02769). Briefly: compounds binding labelled BSA control protein – biochemical, small-molecule microarray, Alexa647 label, 635/667 nm fluorescence, artefact control for SMM control protein annotation, profiling panel (AID 1118).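 Further: score merges 667 nm emission intensity and signal-to-noise per printed compound spot.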 The note with it: BSA-A647 binding, fluorescence 635 nm, higher = more signal.
Sequence of Albumin (Bos taurus) (P02769 whole entry, looked up): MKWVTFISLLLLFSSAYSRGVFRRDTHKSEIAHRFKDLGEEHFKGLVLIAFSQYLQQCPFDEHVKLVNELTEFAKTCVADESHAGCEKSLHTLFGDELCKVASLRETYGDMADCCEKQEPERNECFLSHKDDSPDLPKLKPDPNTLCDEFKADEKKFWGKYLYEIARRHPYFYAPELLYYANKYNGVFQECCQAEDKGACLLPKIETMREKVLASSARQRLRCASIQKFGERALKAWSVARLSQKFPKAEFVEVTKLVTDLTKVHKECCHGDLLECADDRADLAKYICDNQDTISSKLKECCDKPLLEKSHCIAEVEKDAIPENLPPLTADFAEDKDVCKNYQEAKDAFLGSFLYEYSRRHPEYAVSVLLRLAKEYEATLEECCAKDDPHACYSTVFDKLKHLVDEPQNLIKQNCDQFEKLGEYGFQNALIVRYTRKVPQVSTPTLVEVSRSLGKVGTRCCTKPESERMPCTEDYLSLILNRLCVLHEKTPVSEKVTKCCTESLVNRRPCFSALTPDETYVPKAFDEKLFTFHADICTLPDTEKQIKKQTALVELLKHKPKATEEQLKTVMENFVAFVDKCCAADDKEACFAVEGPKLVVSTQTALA
Test [1] can be described thus: probe aXIP binding to arrayed compounds – biochemical, NeuroSMM set, 635/667 nm fluorescence, primary screen (AID 1119).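 Further: probe is the protein aXip251-270 applied at 1 µg/mL to compound-printed slides; binding of probe to printed compounds measured as 667 nm fluorescence plus signal to noise.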 The following applies: small-molecule microarray, higher = more signal, called active from +8 up or from −8 down.
The nature of test [2]: probe aNOTCH3 binding on compound microarray – biochemical, small-molecule microarray, 635/667 nm fluorescence, primary screen (AID 1120).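 Further: probe is a biotin-tagged antibody raised against NOTCH3 rather than NOTCH3 protein; score merges spot fluorescence near 667 nm with spot signal to noise.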 The following applies: higher = more signal.
Test [3] can be described thus: probe aNOTCH2 binding on compound microarray – biochemical, small-molecule microarray, 635/667 nm fluorescence, primary screen (AID 1121).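 Further: score merges feature fluorescence read at 667 nm with its signal to noise.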 The following applies: higher = more signal.
Test [4] addresses Carbonic anhydrase 2 (Homo sapiens) (UniProt P00918). Briefly: compounds binding carbonic anhydrase 2 – biochemical, small-molecule microarray, Alexa647-labelled CAII, profiling panel (AID 1122). The following applies: CAII-A647 binding fluorescence, higher = more signal.
Test [5] can be described thus: COS7 lysate on small-molecule microarray, probe aHis, 635 nm (AID 1123).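 Further: z-score combines 667nm fluorescence intensity with signal-to-noise per printed compound spot.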 The following applies: COS7 cell lysate, fluorescence, higher = more signal.
Test [6] is described as follows: probe aLAP1 signal on lysate-treated microarray – cell lysate, small-molecule microarray, COS7 lysate, primary screen (AID 1124).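 Further: lysate comes from COS7 cells expressing LAP1 and is applied at 0.3 µg/mL; score merges spot fluorescence near 667 nm with signal-to-noise over triplicate slides.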 The following applies: probe aLAP1, fluorescence, higher = more signal.
The subject of the next test is Sam68 (KHDRBS1). Briefly: compounds binding KHDRBS1 protein – biochemical, small-molecule microarray, 635 nm fluorescence, primary screen (AID 1125).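 Further: score merges 667 nm channel intensity with signal to noise over triplicate slides.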 The note with it: higher = more signal.
Test [7] concerns Chordin-like protein 2 (CHRDL2). Briefly: compounds binding chordin-like 2 – biochemical, small-molecule microarray, 635 nm fluorescence, primary screen (AID 1126).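 Further: printed compound slides probed with Chrdl2 protein at 4 µg/mL for 1 h at 4 C; score merges 667 nm emission intensity with signal to noise over three replicate slides.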 The note with it: fluorescence 635 nm, higher = more signal.
In test [8] the target is Concanavalin-A (Canavalia ensiformis) (UniProt P02866). Briefly: compounds binding concanavalin A lectin – biochemical, small-molecule microarray, Alexa647 label, 635 nm, artefact control for SMM control protein annotation, primary screen (AID 1127).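 Further: z combines 667 nm emission intensity with signal-to-noise across three replicate slides.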 The note with it: ConA-A647 binding fluorescence, higher = more signal.
Sequence of Concanavalin-A (Canavalia ensiformis) (P02866 whole entry, looked up): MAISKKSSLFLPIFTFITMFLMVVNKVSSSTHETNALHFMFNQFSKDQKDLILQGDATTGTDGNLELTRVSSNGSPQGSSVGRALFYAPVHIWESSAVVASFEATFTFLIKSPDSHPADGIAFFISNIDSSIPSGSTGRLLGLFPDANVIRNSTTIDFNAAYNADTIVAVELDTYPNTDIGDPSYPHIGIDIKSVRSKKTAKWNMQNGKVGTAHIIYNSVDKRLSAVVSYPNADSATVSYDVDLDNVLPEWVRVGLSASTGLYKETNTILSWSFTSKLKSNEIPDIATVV

As for `Cc1ccc(S[C@]2(C(=O)NCCN3CCOCC3)CC(=O)N(Cc3cc(C(F)(F)F)cc(C(F)(F)F)c3)[C@@H]2c2ccc(CO)cc2I)cc1`, the composite z-score was 0.59 with Albumin (Bos taurus); -0.214 in [2]; -0.164 in test [3]; 0.661 in [4]; 0.373 in [5]; -0.0586 in test [6]. The results for the composite z-score (with Sam68 (KHDRBS1); in [7]; in [8]) were 0.134, -1.16 and -0.13, respectively. For the same compound, in test [1], the composite Z-score was -1.18 (inactive).

Consider `CC(C)N1CC=CC23O[C@@H]4C=CCOC(=O)[C@@H]4[C@H]2C(=O)N(CCO)[C@@H]3C1=O` (stereo not given in full), for which the composite z-score in the test with Albumin (Bos taurus) was -0.0355; in [2], -0.299; in test [3], -0.14; in [4], 0.9; in test [5], 1.29; in test [6], -0.252. Besides, the composite z-score in the test on Sam68 (KHDRBS1) is 0.557; in [7] it was -1.59; in test [8], -0.329. Moreover, the composite Z-score in test [1] was 0.604 (inactive).

As for `COc1cc2c(cc1O)C(C)N(Cc1cccc(OC(F)(F)F)c1)CC2` (stereo not given), the composite z-score with Albumin (Bos taurus) is 0.986; in [2], -0.0204; in test [3] it was -0.0839; in test [4], 0.662; in [5], 2.23; in [6], 0.572. Besides, the composite z-score is 0.851 in the test on Sam68 (KHDRBS1), -0.236 in [7] and 0.446 in [8]. Further, in test [1], the composite Z-score was 0.414 (inactive).

Regarding `[N-]=[N+]=NCc1ccccc1[C@@H]1OC(c2ccc(OCCCO)cc2)=N[C@]1(Cc1ccccc1N=[N+]=[N-])C(=O)NCc1ccccc1`, the composite z-score stood at 0.753 with Albumin (Bos taurus); 0.111 in test [2]; 0.0427 in [3]; 0.42 in test [4]; 1.25 in test [5]; 0.272 in [6]. The composite z-score with Sam68 (KHDRBS1) was found to be 1.26; in test [7], 0.16; in test [8], 0.815. Further, the composite Z-score in test [1] is -0.0079 (inactive).

Consider `CC(=O)Nc1cc(Br)ccc1C(=O)O`, for which the composite z-score was 0.782 with Albumin (Bos taurus); -0.0142 in [2]; -0.0502 in test [3]; 0.363 in test [4]; 0.385 in test [5]; -0.0197 in test [6]. The composite z-score in the test on Sam68 (KHDRBS1) is 0.402; in [7], -0.421; in test [8], 0.984. For the same compound, the composite Z-score in test [1] is -0.705 (inactive).

With `O=C(CCN1CCOCC1)c1cccc(O)c1`, the composite z-score came out at 0.379 in the test with Albumin (Bos taurus); 0.324 in [2]; 0.0292 in [3]; 0.634 in [4]; 0.973 in test [5]; 0.629 in [6]. In addition, the composite z-score in the test with Sam68 (KHDRBS1) stood at 0.922; in test [7], 1.48; in test [8], 0.767. Further, in [1], the composite Z-score was 0.989 (inactive).

Take `C[C@]1(C(=O)NCc2ccccc2)c2ccccc2C(=O)N(Cc2ccc(OC(F)(F)F)cc2)[C@H]1c1ccc(CO)cc1`: the composite z-score in the test with Albumin (Bos taurus) is -0.125; in [2] it was -0.211; in test [3], -0.103; in test [4] it was 0.681; in [5], 1.78; in test [6], 0.107. For the same compound, the composite z-score in the test with Sam68 (KHDRBS1) was 0.426; in test [7] it was -0.256; in [8], 0.592. Also, the composite Z-score in test [1] is 0.843 (inactive).

As for `Cc1ccccc1C(O)C1C=CC2C(=O)N(C)C(=O)C2N1N1CCCCC1` (stereo not given), the composite z-score in the test with Albumin (Bos taurus) is 0.992; in test [2], 0.36; in test [3] it was 0.21; in test [4], 0.793; in test [5], 2.92; in [6], 0.996. The composite z-score in the test on Sam68 (KHDRBS1) amounted to 1.32; in test [7], 0.642; in [8], 1.09. In test [1], the composite Z-score was -0.118 (inactive).

On to `CCOC(=O)C1=CCC(C(C)(C)C)N(S(=O)(=O)c2ccc(C)cc2)C1` (stereo not given), for which the composite z-score with Albumin (Bos taurus) is 0.815; in test [2] it was 0.34; in test [3], -0.0196; in test [4], 0.623; in test [5], 2.45; in test [6] it was 0.368. In addition, the results for the composite z-score (in the test with Sam68 (KHDRBS1); in test [7]; in test [8]) were 1.32, 0.825 and 1.1, respectively. The composite Z-score in test [1] is -0.427 (inactive).

Turning to `CS(=O)(=O)CCOC(=O)C1=CC(CCCO)=CC(c2cccs2)N(Cc2cc3c(cc2Br)OCO3)C=C1C(=O)OCCS(C)(=O)=O` (stereo not given), the composite z-score with Albumin (Bos taurus) was 0.974; in test [2] it was 0.183; in test [3], -0.0149; in test [4], 0.337; in test [5] it was 1.64; in test [6], 0.817. Also, the composite z-score in the test with Sam68 (KHDRBS1) came out at 1.3; in test [7], 0.164; in test [8] it was 0.986. In [1], the composite Z-score was 1.05 (inactive).

Regarding `COC(=O)C[C@H]1O[C@]2(C(=O)N(Cc3ccccc3)c3ccc(NC(C)=O)cc32)[C@@H](C)[C@@H]1[Si](C)(C)c1ccc(OC)cc1`, the composite z-score is 0.298 with Albumin (Bos taurus); 0.0485 in test [2]; -0.13 in test [3]; 0.269 in test [4]; 0.696 in test [5]; 0.189 in test [6]. Moreover, the composite z-score turned out to be 1.31 in the test with Sam68 (KHDRBS1), 0.48 in [7] and 0.355 in test [8]. Besides, the composite Z-score in [1] was -0.114 (inactive).

`CC(C)(C)OC(=O)CC[C@@]1(C(=O)NCCN2CCOCC2)N=C(c2ccc(OCCCO)cc2)O[C@@H]1c1ccccc1`: the composite z-score turned out to be 1.03 in the test with Albumin (Bos taurus); 0.209 in test [2]; 0.0129 in test [3]; 0.539 in [4]; 1.46 in [5]; 0.275 in [6]. The results for the composite z-score (in the test with Sam68 (KHDRBS1); in test [7]; in [8]) were 1.3, -0.0233 and 1.17, respectively. For the same compound, in test [1], the composite Z-score is -0.548 (inactive).

`C=CCC(OC(C)=O)[C@@H]1[C@@H](N(Cc2ccc(-c3ccccc3)cc2)C(=O)Cc2ccc(F)cc2)c2cc(OCCCO)ccc2N1C(=O)c1ccc2ccccc2n1` (stereo not given in full): the composite z-score with Albumin (Bos taurus) was 0.59; in test [2] it was 0.0653; in [3], -0.0796; in test [4], -0.161; in test [5] it was 0.164; in test [6], 0.0508. In addition, the composite z-score was -0.0112 with Sam68 (KHDRBS1), 0.255 in [7] and -0.526 in test [8]. The composite Z-score in test [1] was -1.01 (inactive).

Turning to `O=C1OCCC=C[C@H]2OC34C=CCN(Cc5ccccc5)C(=O)[C@H]3N(CCCCCCO)C(=O)[C@@H]4C12` (stereo not given in full), the composite z-score is -0.0045 with Albumin (Bos taurus); -0.241 in test [2]; -0.171 in [3]; 0.898 in [4]; 1.2 in test [5]; 0.0054 in test [6]. Moreover, the results for the composite z-score (in the test with Sam68 (KHDRBS1); in [7]; in test [8]) were 0.409, -1.02 and -0.745, respectively. Further, in test [1], the composite Z-score was 0.0421 (inactive).

`C=C(C(=O)CC[C@H](OC(C)=O)c1ccc(OCCO)cc1)C(C)C`: the composite z-score in the test with Albumin (Bos taurus) was 0.531; in test [2], 0.0569; in test [3] it was -0.132; in test [4], 0.708; in test [5], 0.354; in test [6], 1.15. For the same compound, the results for the composite z-score (in the test on Sam68 (KHDRBS1); in [7]; in test [8]) were 0.564, 0.615 and 0.846, respectively. Also, the composite Z-score in test [1] is 0.277 (inactive).

Take `CCCC[C@H]1OB(O)C[C@H]2C1=C(C)C[C@H]1C(=O)N(Cc3ccccc3)C(=O)[C@H]12`: the composite z-score with Albumin (Bos taurus) was 0.067; in test [2] it was -0.0613; in test [3], -0.126; in [4] it was 0.38; in [5], 0.257; in [6] it was -0.361. The composite z-score in the test with Sam68 (KHDRBS1) came to 0.663; in [7], 0.472; in test [8], 0.546. The composite Z-score in [1] was 0.252 (inactive).

As to `COCCOC(=O)N1C(=O)[C@@]2(c3cc(C#Cc4ccc(OC)cc4)ccc31)[C@H](C(=O)N1CCN(c3ncccn3)CC1)[C@H]1C(=O)O[C@H](c3ccccc3)[C@H](c3ccccc3)N1[C@@H]2c1ccc(O)cc1`, the composite z-score in the test with Albumin (Bos taurus) is 0.259; in test [2], -0.112; in test [3], -0.0277; in test [4], 0.287; in [5], 0.722; in [6] it was 0.232. The composite z-score with Sam68 (KHDRBS1) was 0.634; in [7], -0.0397; in test [8], 0.762. Moreover, the composite Z-score in test [1] is 0.0527 (inactive).

Source of the values: PubChem BioAssay.
